Source: PubChem (Broad Institute)
Pf Dd2 growth: P. falciparum Dd2 growth inhibition; SYBR Green, 72 h; stronger effect = lower value; activity change, % at 10 µM; 94,000 tested, 2.3% active; AID 1159554; in the data active = activity change below about -80%
Tcruzi prolif: inhibitors of T. cruzi proliferation | T. cruzi beta-gal in NIH3T3, GalScreen luminescence, 90 h | inhibition, % at 8.34 µM | 77,000 tested, 5.9% active | AID 624255;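 active = mean inhibition above about 93%, with at least 55% of replicates each passing it, limit read from the data, passing the limit was not always enough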
C diff growth: inhibitors of Clostridium difficile growth | 86,000 tested, 0.25% active | growth activity, negative = inhibition, % at 16 µg/mL (by protocol) | AID 1259249 | Clostridium difficile clinical isolate growth, OD600, 24 h; stronger effect = lower value;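 active = mean growth activity at or below -80% and every replicate also at or below -80%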
Numbers stand for hits; ! = not active in a repeat. The list is not random: actives were taken first. Their share in the collection is about 6.7%.

For COc1ccc2c3c([nH]c2c1)[C@H](CO)N(S(C)(=O)=O)CC31CCN(Cc2ccccc2)CC1 the results were Pf Dd2 growth inactive and C diff growth inactive.
C[C@@H]1CN([C@@H](C)CO)C(=O)Cc2cc(NC(=O)NC3CCCCC3)ccc2O[C@H]1CN(C)C(=O)Nc1cccc2ccccc12 was read as Pf Dd2 growth -92, Tcruzi prolif inactive and C diff growth inactive.
`CN(C)c1ccc2c(c1)[C@@H]1C[C@@H](CC(=O)NCc3ccccc3)O[C@H](CO)[C@@H]1O2` gave Pf Dd2 growth inactive and Tcruzi prolif inactive.
Screening COc1ccc(CN(C)C[C@@H]2OCCCC[C@H](C)Oc3ccc(NC(=O)Nc4ccc(OC)cc4)cc3C(=O)N([C@@H](C)CO)C[C@H]2C)cc1 returned Pf Dd2 growth inactive and Tcruzi prolif inactive.
CCC(=O)N1CC2(C1)[C@H](c1ccc(-c3ccc(C#N)cc3)cc1)[C@@H](CO)N2C(C)=O was read as Pf Dd2 growth inactive and C diff growth inactive.
C/C=C/c1ccc2c(c1)[C@H]1[C@H](CCN1S(=O)(=O)c1cccc(F)c1)[C@@H](CO)N2 was read as Pf Dd2 growth -93 and C diff growth inactive.
For COc1ccc(NC(=O)N(C)C[C@H]2Oc3ncc(-c4cccnc4)cc3C(=O)N([C@H](C)CO)C[C@@H]2C)cc1 the results were Pf Dd2 growth -83, Tcruzi prolif inactive and C diff growth inactive.
Screening C[C@H]1CN([C@@H](C)CO)C(=O)c2cc(/C=C/c3ccccc3)cnc2O[C@@H]1CN(C)C(=O)c1cccc(F)c1 returned Pf Dd2 growth -83, Tcruzi prolif inactive and C diff growth inactive.
`CO[C@@H]1CN(C)C(=O)c2cc(NS(=O)(=O)c3cn(C)cn3)ccc2OC[C@H](C)N(C)C[C@H]1C` gave Pf Dd2 growth inactive, Tcruzi prolif inactive and C diff growth inactive.
Screening C[C@H](CO)N1C[C@H](C)[C@@H](CN(C)Cc2ccc(C(F)(F)F)cc2)Oc2ccc(NS(=O)(=O)c3ccc(Cl)cc3)cc2C1=O returned Pf Dd2 growth inactive, Tcruzi prolif inactive and C diff growth inactive.
For CC(C)CC#Cc1ccc2c(c1)O[C@H](CN(C)Cc1ccc(F)cc1)[C@@H](C)CN([C@H](C)CO)S2(=O)=O the results were Pf Dd2 growth inactive, Tcruzi prolif inactive and C diff growth inactive.
Screening CO[C@H]1CN(C)C(=O)c2ccc(NC(C)=O)cc2OC[C@@H](C)N(CCc2ccccc2)C[C@H]1C returned Pf Dd2 growth inactive and Tcruzi prolif inactive.
`COc1ccc(S(=O)(=O)N2CC[C@@H]3[C@@H](CO)Nc4ccc(-c5ccc(C#N)cc5)cc4[C@@H]32)cc1` gave Pf Dd2 growth -81, Tcruzi prolif inactive and C diff growth inactive.
C[C@H](CO)N1C[C@H](C)[C@H](CN(C)S(C)(=O)=O)Oc2c(NS(C)(=O)=O)cccc2C1=O was read as Pf Dd2 growth inactive, Tcruzi prolif inactive and C diff growth inactive.
For CCC(=O)Nc1ccc2c(c1)C(=O)N(C)[C@H]1CC[C@H](CC(=O)Nc3ccc(C(C)C)cc3)O[C@@H]1CO2 the results were Pf Dd2 growth inactive, Tcruzi prolif inactive and C diff growth inactive.
For C[C@@H]1CN([C@H](C)CO)C(=O)c2cc(NC(=O)Nc3ccc(C(F)(F)F)cc3)ccc2O[C@@H](C)CCCCO[C@@H]1CN(C)C(=O)Nc1cccc2ccccc12 the results were Pf Dd2 growth -82, Tcruzi prolif inactive and C diff growth inactive.
For COc1ccc(CN(C)C[C@@H]2OCCCC[C@@H](C)Oc3ccc(NC(=O)Nc4ccc(OC)cc4)cc3C(=O)N([C@@H](C)CO)C[C@H]2C)cc1 the results were Pf Dd2 growth inactive and Tcruzi prolif inactive.
For C[C@H]1CN([C@@H](C)CO)C(=O)c2cc(C#CC3CC3)cnc2O[C@H]1CN(C)Cc1ccccn1 the results were Pf Dd2 growth inactive, Tcruzi prolif inactive and C diff growth inactive.
For C[C@H](CO)N1C[C@H](C)[C@@H](CN(C)Cc2ccc(Oc3ccccc3)cc2)Oc2ccc(NC(=O)Cc3cn(C)c4ccccc34)cc2C1=O the results were Pf Dd2 growth -84.3, Tcruzi prolif inactive and C diff growth inactive.
`C[C@@H]1CN([C@H](C)CO)C(=O)c2cc(NC(=O)Nc3cccc4ccccc34)ccc2O[C@H]1CN(C)C(=O)Nc1ccc(C(F)(F)F)cc1` gave Pf Dd2 growth inactive, Tcruzi prolif inactive and C diff growth inactive.
COc1ccccc1S(=O)(=O)N(C)C[C@@H]1Oc2cc(C#CCC3CCCC3)ccc2S(=O)(=O)N([C@@H](C)CO)C[C@@H]1C was read as Pf Dd2 growth inactive and C diff growth inactive.
`CC(C)NC(=O)Nc1ccc2c(c1)CC(=O)N([C@H](C)CO)C[C@@H](C)[C@@H](CN(C)Cc1ccccc1)O2` gave Pf Dd2 growth inactive, Tcruzi prolif inactive and C diff growth inactive.
For COc1ccc(S(=O)(=O)Nc2ccc3c(c2)C(=O)N([C@@H](C)CO)C[C@H](C)[C@@H](CN(C)Cc2ccc(C(=O)Nc4ccccc4N)cc2)O3)cc1 the results were Pf Dd2 growth inactive, Tcruzi prolif inactive and C diff growth inactive.
Screening COc1ccc2c3c([nH]c2c1)[C@@H](CO)NCC31CCN(C(=O)C2CCOCC2)CC1 returned Pf Dd2 growth -82 and C diff growth inactive.
Screening CN1C(=O)c2cc(NC(=O)c3cccs3)ccc2OC[C@H]2O[C@@H](CC(=O)Nc3ccc4c(c3)COC4)CC[C@@H]21 returned Pf Dd2 growth inactive and C diff growth inactive.
For C[C@H](CO)N1C[C@H](C)[C@H](CN(C)C(=O)Nc2ccc(-c3ccccc3)cc2)OCc2ccccc2-c2c(n(C)c3ccccc23)C1=O the results were Pf Dd2 growth -89 and C diff growth inactive.
For C[C@@H]1CN([C@@H](C)CO)C(=O)c2cc(NC(=O)Nc3ccccc3)ccc2O[C@@H](C)CCCCO[C@@H]1CN(C)C(=O)Nc1cccc2ccccc12 the results were Pf Dd2 growth -84, Tcruzi prolif inactive and C diff growth inactive.
Screening O=C(NCCN1CCCCC1)[C@H]1N[C@H]2c3ccc(-c4cccnc4)c(=O)n3C[C@H]2[C@@H]1CO returned Tcruzi prolif inactive.
Screening C[C@H](CO)N1C[C@H](C)[C@@H](CN(C)C(=O)Nc2cccc3ccccc23)Oc2ccc(NC(=O)Nc3cccc4ccccc34)cc2CC1=O returned Pf Dd2 growth -89 and C diff growth inactive.
For COc1ccc2c3c(n(C)c2c1)[C@H](CO)NCC31CCN(S(=O)(=O)c2cccc(F)c2)CC1 the results were Pf Dd2 growth -86 and C diff growth inactive.
Screening O=C(C[C@@H]1C[C@H]2c3cc(NC(=O)NC4CCCC4)ccc3O[C@H]2[C@@H](CO)O1)NCc1ccc(Cl)cc1 returned Pf Dd2 growth inactive, Tcruzi prolif inactive and C diff growth inactive.
For C[C@H]1CN([C@@H](C)CO)S(=O)(=O)c2ccc(-c3ccncc3)cc2O[C@H]1CN(C)Cc1ccc(Oc2ccccc2)cc1 the results were Pf Dd2 growth inactive, Tcruzi prolif inactive and C diff growth inactive.
O=C(C1CCC1)N1CCCCN2[C@H](CO)[C@@H](c3ccc(C#CC4CCCC4)cc3)[C@@H]2C1 was read as Pf Dd2 growth inactive, Tcruzi prolif inactive and C diff growth inactive.
